# Laboratory results as given in PubChem BioAssay (EPA / NIEHS).
# “And” between values parts separate entries of the source, which are not always exact repeats. Equal entries are not always repeated. Some compounds were tested as several samples or in several runs, with calls that do not always agree. The source made the active and inactive calls. The calls were made as follows: active = hit-call score of the fitted dose curve at least 0.9, where 1 is the maximum; inactive = score below 0.9.
# Experiments:
# [1] = read-out: Interleukin-8 (IL8), CXCL8 (gene 3576); assay: BSK_BF4T_IL8: BioMAP Diversity Plus: BF4T Assay for Interleukin-8 (IL8) Biomarker Activity (AID 2284263); details: primary human bronchial epithelial cells with fibroblasts
# Procedure, shortened: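 Human bronchial epithelial cells with dermal fibroblasts co-culture; IL-8 measured by ELISA 24 hours after dosing, fitted vs DMSO. Cytotoxicity tracked in parallel cultures by SRB total-protein staining.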
# [2] = read-out: Interleukin-1 alpha (IL1a), IL1A (gene 3552); assay: BSK_BF4T_IL1a: BioMAP Diversity Plus: BF4T Assay for Interleukin-1 alpha (IL1a) Biomarker Activity (AID 2284264); details: primary human bronchial epithelial cells with fibroblasts
# Procedure, shortened: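 Human bronchial epithelial cells co-cultured with dermal fibroblasts, dosed and read at 24 h. Secreted/surface IL-1α quantified by ELISA; gain-of-signal fitted relative to DMSO baseline. Parallel SRB total-protein staining tracked cytotoxicity.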
# Decorin, DCN (gene 1634) = assay: BSK_MyoF_Decorin: BioMAP Diversity Plus: MyoF Assay for Decorin Biomarker Activity (AID 2284265); details: primary human lung fibroblasts
# Procedure, shortened: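 Decorin protein was quantified by ELISA 24 h after chemical addition to primary human lung fibroblasts and analysed as increase over DMSO. Cytotoxicity was tracked in parallel cultures by SRB total-protein staining read at 560 nm.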
# KRT18 (gene 3875) [3] = assay: BSK_BF4T_Keratin818: BioMAP Diversity Plus: BF4T Assay for Keratin 818 Biomarker Activity (AID 2284266); details: primary human bronchial epithelial cells with fibroblasts
# Procedure, shortened: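 Co-culture of human bronchial epithelial cells and dermal fibroblasts, chemical exposure 24 h. Keratin 8/18 measured by ELISA; positive-direction fit vs DMSO. SRB total protein run in parallel cultures for cytotoxicity.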
# [4] = read-out: Matrix Metallopeptidase 1 (MMP1), MMP1 (gene 4312); assay: BSK_MyoF_MMP1: BioMAP Diversity Plus: MyoF Assay for Matrix Metallopeptidase 1 (MMP1) Biomarker Activity (AID 2284268); details: primary human lung fibroblasts
# Procedure, shortened: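 Human lung fibroblasts (MyoF system) exposed to chemical for 24 h in 96-well format; MMP1 biomarker quantified by ELISA, with activity fitted in the positive direction relative to DMSO baseline.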
# [5] = read-out: TIMP metallopeptidase inhibitor 1 (TIMP1), TIMP1 (gene 7076); assay: BSK_MyoF_TIMP1: BioMAP Diversity Plus: MyoF Assay for TIMP metallopeptidase inhibitor 1 (TIMP1) Biomarker Activity (AID 2284269); details: primary human lung fibroblasts
# Procedure, shortened: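 Primary human lung fibroblasts, MyoF multiplex system; chemical exposure 24 h; TIMP-1 by ELISA; positive fitting direction vs DMSO control.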
# [6] = read-out: Matrix Metallopeptidase 1 (MMP1), MMP1 (gene 4312); assay: BSK_BF4T_MMP1: BioMAP Diversity Plus: BF4T Assay for Matrix Metallopeptidase 1 (MMP1) Biomarker Activity (AID 2284270); details: primary human bronchial epithelial cells with fibroblasts
# Procedure, shortened: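 Co-culture of human bronchial epithelial cells and dermal fibroblasts; MMP-1 levels measured by ELISA 24 hours after chemical dosing, relative to DMSO. Cytotoxicity checked in parallel cultures by SRB total-protein staining.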
# [7] = read-out: Matrix Metallopeptidase 3 (MMP3), MMP3 (gene 4314); assay: BSK_BF4T_MMP3: BioMAP Diversity Plus: BF4T Assay for Matrix Metallopeptidase 3 (MMP3) Biomarker Activity (AID 2284271); details: primary human bronchial epithelial cells with fibroblasts
# Procedure, shortened: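 Co-culture of human bronchial epithelial cells and dermal fibroblasts dosed 24 h; MMP-3 measured by ELISA, positive-direction fit versus DMSO. Cytotoxicity tracked by SRB total-protein staining (560 nm) in parallel cultures.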
# [8] = read-out: Tissue plasminogen activator (tPA), PLAT (gene 5327); assay: BSK_BF4T_tPA: BioMAP Diversity Plus: BF4T Assay for Tissue plasminogen activator (tPA) Biomarker Activity (AID 2284272); details: primary human bronchial epithelial cells with fibroblasts
# Procedure, shortened: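 tPA level quantified by ELISA at 24 h post-treatment in bronchial epithelial/dermal fibroblast co-cultures, gain of signal scored against DMSO baseline. Parallel cultures stained with 0.1% SRB (560 nm) to flag overt cytotoxicity.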
# [9] = read-out: Matrix Metallopeptidase 9 (MMP9), MMP9 (gene 4318); assay: BSK_BF4T_MMP9: BioMAP Diversity Plus: BF4T Assay for Matrix Metallopeptidase 9 (MMP9) Biomarker Activity (AID 2284276); details: primary human bronchial epithelial cells with fibroblasts
# Procedure, shortened: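 Co-culture of human bronchial epithelial cells and dermal fibroblasts dosed for 24 h; MMP-9 quantified by ELISA and fitted upward versus DMSO. Cytotoxicity monitored in parallel cultures by SRB total-protein staining at the biomarker time point.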
# [10] = read-out: Interleukin-8 (IL8), CXCL8 (gene 3576); assay: BSK_IMphg_IL8: BioMAP Diversity Plus: IMphg Assay for Interleukin-8 (IL8) Biomarker Activity (AID 2284277); details: primary human endothelial cells with macrophages
# Procedure, shortened: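 Co-culture of human venular endothelial cells and macrophages exposed to chemicals for 24 h; IL-8 quantified by ELISA and compared against the DMSO baseline, with SRB total-protein staining in parallel cultures for cytotoxicity.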
# [11] = read-out: Intercellular Adhesion Molecule 1 (ICAM1), ICAM1 (gene 3383); assay: BSK_BE3C_ICAM1: BioMAP Diversity Plus: BE3C Assay for Intercellular Adhesion Molecule 1 (ICAM1) Biomarker Activity (AID 2284278); details: primary human bronchial epithelial cells;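 as to outcome: cell-surface ICAM-1 protein level quantified by ELISA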
# Procedure, shortened: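 Primary human bronchial epithelial cells in BE3C system, 24 h after chemical dosing; cell-surface ICAM-1 measured by ELISA relative to DMSO. Parallel SRB staining (0.1% SRB after 10% TCA fixation, read at 560 nm) assessed cytotoxicity.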
# [12] = read-out: Interferon-inducible T-cell alpha chemoattractant (ITAC), CXCL11 (gene 6373); assay: BSK_BE3C_ITAC: BioMAP Diversity Plus: BE3C Assay for Interferon-inducible T-cell alpha chemoattractant (ITAC) Biomarker Activity (AID 2284279); details: primary human bronchial epithelial cells
# Procedure, shortened: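 Steps: dose human bronchial epithelial cells with chemical; incubate 24 h; measure I-TAC by ELISA; fit endpoint in positive direction against DMSO control. Cytotoxicity was checked in parallel cultures by SRB staining at harvest.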
# [13] = read-out: Interleukin-8 (IL8), CXCL8 (gene 3576); assay: BSK_BE3C_IL8: BioMAP Diversity Plus: BE3C Assay for Interleukin-8 (IL8) Biomarker Activity (AID 2284280); details: primary human bronchial epithelial cells
# Procedure, shortened: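 Primary human bronchial epithelial cells (BE3C system) exposed 24 h; IL-8 measured by ELISA and fitted in positive direction versus DMSO. Overt cytotoxicity assessed by SRB total-protein staining in parallel cultures.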
# [14] = read-out: Epidermal growth factor receptor (EGFR), EGFR (gene 1956); assay: BSK_BE3C_EGFR: BioMAP Diversity Plus: BE3C Assay for Epidermal growth factor receptor (EGFR) Biomarker Activity (AID 2284281); details: primary human bronchial epithelial cells
# Procedure, shortened: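 Human primary bronchial epithelial cells (BE3C system) dosed with chemicals; EGFR measured by ELISA at 24 h, fitted in the positive direction relative to DMSO. Cytotoxicity tracked in parallel cultures by SRB total-protein staining.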
# KRT18 (gene 3875) [15] = assay: BSK_BE3C_Keratin818: BioMAP Diversity Plus: BE3C Assay for Keratin 818 Biomarker Activity (AID 2284282); details: primary human bronchial epithelial cells
# Procedure, shortened: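 Primary human bronchial epithelial cells treated 24 h; Keratin 8/18 quantified by ELISA, fit relative to DMSO. Cytotoxicity tracked in parallel cultures by sulforhodamine B total-protein staining.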
# [16] = BSK_MyoF_SRB: Viability Assessment in the BioMAP Diversity Plus: MyoF Assay (AID 2284267); details: primary human lung fibroblasts;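 also: total protein by SRB absorbance in parallel cultures as cytotoxicity measure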
# Procedure, shortened: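 Human lung fibroblasts, 24 h after chemical dosing; total protein measured by 0.1% sulforhodamine B staining after 10% TCA fixation, read at 560 nm, fitted relative to DMSO baseline.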
# [17] = read-out: Plasminogen Activator Inhibitor-1 (PAI1), SERPINE1 (gene 5054); assay: BSK_BF4T_PAI1: BioMAP Diversity Plus: BF4T Assay for Plasminogen Activator Inhibitor-1 (PAI1) Biomarker Activity (AID 2284273); details: primary human bronchial epithelial cells with fibroblasts
# Procedure, shortened: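 Co-culture of human bronchial epithelial cells and dermal fibroblasts exposed to compound for 24 h. PAI-1 measured by ELISA; activity fitted in positive direction versus DMSO. Parallel SRB staining assessed overt cytotoxicity.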
# [18] = BSK_BF4T_SRB: Viability Assessment in the BioMAP Diversity Plus: BF4T Assay (AID 2284274); details: primary human bronchial epithelial cells with fibroblasts
# Procedure, shortened: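 Co-culture of human bronchial epithelial cells and dermal fibroblasts (BioMAP BF4T) exposed 24 h. Total protein by sulforhodamine B staining (0.1% SRB after 10% TCA fixation, 560 nm) in parallel cultures; fitted vs DMSO.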
# [19] = read-out: urokinase Plasminogen Activator (uPA), PLAU (gene 5328); assay: BSK_BF4T_uPA: BioMAP Diversity Plus: BF4T Assay for urokinase Plasminogen Activator (uPA) Biomarker Activity (AID 2284275); details: primary human bronchial epithelial cells with fibroblasts
# Procedure, shortened: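 Co-culture of human bronchial epithelial cells and dermal fibroblasts; uPA quantified by ELISA 24 hours after dosing, fitted relative to DMSO. Parallel SRB total-protein staining assessed overt cytotoxicity.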
compound,measurement,setting,value
O=C(O)C(F)(F)C(F)(F)C(F)F,outcome,[1],inactive
same,outcome,[2],inactive
same,AC50,"Decorin, DCN (gene 1634)",30 µM (active)
same,outcome,"Decorin, DCN (gene 1634)",inactive
same,outcome,KRT18 (gene 3875) [3],inactive
same,outcome,[4],inactive
same,outcome,[5],inactive
same,outcome,[6],inactive
same,outcome,[7],inactive
same,outcome,[8],inactive
same,outcome,[9],inactive
same,outcome,[10],inactive
same,outcome,[11],inactive
same,outcome,[12],inactive
same,outcome,[13],inactive
same,outcome,[14],inactive
same,outcome,KRT18 (gene 3875) [15],inactive
OCC(F)(F)C(F)(F)C(F)(F)F,outcome,[1],inactive
same,outcome,[2],inactive
same,outcome,"Decorin, DCN (gene 1634)",inactive
same,outcome,KRT18 (gene 3875) [3],inactive
same,outcome,[16],inactive
same,outcome,[4],inactive
same,outcome,[5],inactive
same,outcome,[7],inactive
same,outcome,[8],inactive
same,outcome,[17],inactive
same,outcome,[18],inactive
same,outcome,[9],inactive
same,outcome,[10],inactive
same,outcome,[11],inactive
same,outcome,[12],inactive
same,outcome,[13],inactive
same,outcome,[14],inactive
same,outcome,KRT18 (gene 3875) [15],inactive
FC(F)(F)C(F)(F)C(F)(F)C(F)(F)C(F)(F)C(F)(F)C(F)(F)C(F)(F)CCS,outcome,[1],inactive
same,outcome,[2],inactive
same,outcome,"Decorin, DCN (gene 1634)",inactive
same,outcome,KRT18 (gene 3875) [3],inactive
same,outcome,[16],inactive
same,outcome,[4],inactive
same,outcome,[7],inactive
same,outcome,[8],inactive
same,outcome,[9],inactive
same,outcome,[10],inactive
same,outcome,[11],inactive
same,outcome,[12],inactive
same,outcome,[13],inactive
same,outcome,[14],inactive
same,outcome,KRT18 (gene 3875) [15],inactive
O=C(CC(=O)C(F)(F)C(F)(F)F)C(F)(F)F,outcome,[1],inactive
same,outcome,[2],inactive
same,outcome,"Decorin, DCN (gene 1634)",inactive
same,outcome,KRT18 (gene 3875) [3],inactive
same,outcome,[16],inactive
same,outcome,[4],inactive
same,outcome,[5],inactive
same,outcome,[7],inactive
same,outcome,[8],inactive
same,outcome,[19],inactive
same,outcome,[9],inactive
same,outcome,[10],inactive
same,outcome,[11],inactive
same,outcome,[12],inactive
same,outcome,[13],inactive
same,outcome,[14],inactive
same,outcome,KRT18 (gene 3875) [15],inactive
O=C(O)C(F)(F)C(F)(F)C(F)(F)C(F)(F)C(F)(F)C(F)(F)C(F)(F)C(F)(F)Cl,AC50,[1],51.9 µM (active) and 50.3 µM (active)
same,AC50,[2],45.2 µM (active) and 44 µM (active)
same,AC50,"Decorin, DCN (gene 1634)",21.3 µM (active)
same,outcome,"Decorin, DCN (gene 1634)",inactive
same,AC50,KRT18 (gene 3875) [3],45 µM (active) and 49.7 µM (active)
same,AC50,[4],51.5 µM (active)
same,outcome,[4],inactive
same,AC50,[7],52.7 µM (active) and 55.1 µM (active)
same,AC50,[8],10.7 µM (active) and 5.95 µM (active)
same,AC50,[9],37.1 µM (active) and 30 µM (active)
same,outcome,[10],inactive
same,AC50,[11],45.1 µM (active) and 45.8 µM (active)
same,AC50,[12],40.8 µM (active) and 23.3 µM (active)
same,AC50,[13],38 µM (active) and 30 µM (active)
same,AC50,[14],13.6 µM (active) and 11.5 µM (active)
same,AC50,KRT18 (gene 3875) [15],48.7 µM (active) and 56 µM (active)
